The list is not random: actives were taken first. Their share in the collection is about 2.4%.
ASK1 inh = ASK1 kinase inhibitors, primary screen, biochemical, AlphaScreen; AlphaScreen MKK6 phosphorylation by ASK1, luminescence; inhibition, % at 7.44 µM; AID 1159602, 2016; Mitogen-activated protein kinase kinase kinase 5 (Homo sapiens), Q99683; hit rate 0.99% among 22,000; in the data active means inhibition above about 35%;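 further: 0% = median of compound wells and 100% = no enzyme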
ULK1 inh = ULK1 kinase inhibitors, primary screen, biochemical, AlphaScreen. AlphaScreen Atg13 phosphorylation by ULK1, luminescence. inhibition, % at 5.96 µM. hit rate 1.9% among 30,000; in the data active means inhibition above about 43%;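 further: 0% = median of compound wells and 100% = no enzyme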
Target sequence (O75385 whole entry, looked up): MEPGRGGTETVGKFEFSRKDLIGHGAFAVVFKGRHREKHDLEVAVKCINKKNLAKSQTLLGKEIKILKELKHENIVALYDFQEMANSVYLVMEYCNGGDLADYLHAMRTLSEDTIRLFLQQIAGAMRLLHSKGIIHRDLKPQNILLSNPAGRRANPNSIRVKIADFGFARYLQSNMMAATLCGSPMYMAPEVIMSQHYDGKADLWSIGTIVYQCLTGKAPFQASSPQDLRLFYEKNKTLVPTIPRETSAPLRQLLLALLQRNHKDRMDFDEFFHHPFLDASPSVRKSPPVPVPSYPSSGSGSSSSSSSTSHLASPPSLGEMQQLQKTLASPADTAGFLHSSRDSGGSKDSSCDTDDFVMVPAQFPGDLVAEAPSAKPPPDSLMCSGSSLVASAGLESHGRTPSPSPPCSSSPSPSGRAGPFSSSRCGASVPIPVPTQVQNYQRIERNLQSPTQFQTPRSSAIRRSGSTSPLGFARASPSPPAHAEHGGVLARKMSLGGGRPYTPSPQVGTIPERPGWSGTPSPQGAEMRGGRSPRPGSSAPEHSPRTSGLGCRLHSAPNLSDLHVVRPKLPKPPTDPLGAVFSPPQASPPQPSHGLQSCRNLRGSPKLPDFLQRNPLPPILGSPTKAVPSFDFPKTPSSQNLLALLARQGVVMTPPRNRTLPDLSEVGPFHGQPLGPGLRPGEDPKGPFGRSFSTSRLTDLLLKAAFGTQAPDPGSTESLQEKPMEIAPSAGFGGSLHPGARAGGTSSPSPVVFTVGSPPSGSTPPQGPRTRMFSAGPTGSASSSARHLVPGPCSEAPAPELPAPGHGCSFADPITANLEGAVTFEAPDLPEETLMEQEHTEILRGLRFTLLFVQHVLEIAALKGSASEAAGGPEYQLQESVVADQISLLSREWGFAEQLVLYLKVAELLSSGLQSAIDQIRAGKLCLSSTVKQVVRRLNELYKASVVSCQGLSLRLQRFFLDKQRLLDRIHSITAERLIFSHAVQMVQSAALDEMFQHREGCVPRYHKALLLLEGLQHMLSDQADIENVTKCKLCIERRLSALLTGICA
TruHits interf = AlphaScreen signal interference by compounds, dose response, artefact control for ASK1 inhibitor project, biochemical, TruHits beads | signal interference counterscreen | IC50, µM | hit rate 20% among 220 | shares compounds with ASK1 inh;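 active means IC50 of 10 µM or lower in the counterscreen; inactive means IC50 above 10 µM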;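 further: loss of AlphaScreen light from TruHits beads alone with no ASK1 enzyme present; potency of signal reduction so a low IC50 flags an assay artifact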
* hit, by the source's call; i = inactive; . = no result shown.

SMILES | ASK1 inh | ULK1 inh | others
COc1ccc(C(=O)c2oc3ccc(NC(=O)c4ccc(OC)c(OC)c4)cc3c2C)cc1 | . | 3
COc1ccc(Nc2cc(C)nc(N3CCN(C(=O)C4CCCCC4)CC3)n2)cc1 | . | -24
O=c1[nH]cccc1-c1ccc(Nc2nccc(-c3ccc4nc(C5CC5)[nH]c(=O)c4c3)n2)cc1 | 43* | 70* | TruHits interf=>19
c1cncc(CNc2nc(Nc3ccc(N4CCOCC4)cc3)nc3c2ncn3C2CCCCC2)c1 | 36* | 11 | TruHits interf=>20
CC(C)C[C@H](O)C(=O)N1CCC(C(=O)Nc2ccc3[nH]ncc3c2)CC1 | -10 | 2
COc1cc(NC(=O)c2cncc(-n3cc(NC(=O)Cc4ccccc4)cn3)c2)ccc1N1CCOCC1 | -2 | -12
Cn1cc(-c2ccc3cnc(Nc4ccc(-n5cnc(N6CCOCC6)n5)cc4)nc3c2-c2ccccc2)cn1 | -17 | -78
O=C(NCCO)c1csc(-c2ccccc2)n1 | -14 | 6
CC(C)n1c(Nc2cccc(N(C)C)c2)nc2c(NC3CCN(Cc4ccccc4)CC3)ncnc21 | 38* | 17 | TruHits interf=>19
COc1ccc(CCNc2nc(N3CCN(Cc4ccc5c(c4)OCO5)CC3)nc3c2ncn3C2CCCCC2)cc1 | 48* | 15 | TruHits interf=>23
Cc1ncn(-c2ccc(Nc3ncc4cccc(Nc5ccccc5)c4n3)cc2)n1 | 33 | -7
Cc1cnc(Nc2ccc(-n3ccnc3)cc2)nc1NCCc1ccc(O)cc1 | -12 | 29
c1ccc(Nc2ccnc(N3CCN(Cc4ccc5c(c4)OCO5)CC3)n2)cc1 | 9 | -17
COc1cc(Nc2nc(NCCCN3CCCC3=O)c3ncn(Cc4ccc(C(F)(F)F)cc4)c3n2)cc(OC)c1OC | 21 | -12
Cc1ccc(-c2ncn(-c3ccc(Nc4nccc(-c5cncc(N6CCOCC6)c5)n4)cc3)n2)cn1 | 41* | 3 | TruHits interf=>19
O=C(Nc1ccc(-c2ncnc3[nH]ccc23)cc1)C1COc2ccccc2O1 (stereo not drawn) | 38* | 41 | TruHits interf=>19
Oc1c(Cl)cc(Cl)cc1Sc1cc(Cl)cc(Cl)c1O | . | 84*
CC(C)n1cnc2c(NC3CCN(Cc4ccccc4)CC3)nc(Nc3ccncn3)nc21 | 12 | 15
O=C(CCBr)Nc1ccc(Cc2ccncc2)cc1 | . | 2
c1cncc(CNc2nc(-c3ccc(N4CCOCC4)nc3)nc3nc[nH]c23)c1 | -2 | 59*
COc1ccc(-c2nc(C)cc(Nc3ccc(N4CCOCC4)cc3)n2)cc1 | 50* | 0 | TruHits interf=i
c1ccc(CN2CCC(Nc3nc(N4CCN(Cc5ccc6c(c5)OCO6)CC4)nc4c3ncn4C3CCCCC3)CC2)cc1 | 36* | 9 | TruHits interf=8.7*
Cn1nccc1Nc1cc(C(=O)Nc2ccc(N3CCOCC3)cc2)ccn1 | 20 | 9
O=C(NCc1cccnc1)c1csc(Nc2ccc(C(F)(F)F)cc2)n1 | 4 | -28
Cc1cnc(Nc2nc3ccccc3n2C)nc1Nc1ccc(N2CCOCC2)cc1 | 39* | 30 | TruHits interf=>22
SMILES | ASK1 inh | ULK1 inh | others
CC(=O)Nc1ccc(NC(=O)c2ccnc(Cl)c2)cc1 | -2 | -11
O=C(c1ccc(Nc2ccc3[nH]ncc3c2)nc1)N1CCOCC1 | -9 | -2
COc1cc2nc(Nc3ccc(N4CCOCC4)cc3)nc(NC3CC3)c2cc1OC | 43* | 17 | TruHits interf=i
Cc1nn(C)c(C)c1-c1nc(N)c2ncn(Cc3ccc(C(F)(F)F)cc3)c2n1 | -5 | -3
Cn1cc(-c2cc(Nc3ccc(N4CCOCC4)cc3)ncc2Cl)cn1 | -1 | 61*
Cc1cnc(Nc2ccncc2)nc1NCCCN1CCCC1=O | -21 | 6
c1ccc(Nc2nc(NC3CC3)c3ncn(-c4ccccc4)c3n2)cc1 | 2 | -8
c1cnc(Nc2nc(Nc3ccc4c(c3)OCO4)c3ncn(C4CCCCC4)c3n2)cn1 | 2 | 1
CCN(CC)c1nc(Nc2ccc(N3CCOCC3)cc2)nc(N2CCN(Cc3ccc4c(c3)OCO4)CC2)n1 | 43* | 8 | TruHits interf=>19
Nc1cc(C2=C3C=CN=C3C(=O)NCC2)c(O)[nH]1 | 38* | 71* | TruHits interf=>19
NC(=O)c1ccccc1Nc1cc(NC(=O)Cc2ccc3c(c2)OCO3)ncc1C(F)(F)F | 19 | -23
O=C(N/N=C/c1cccc(F)c1)c1c(O)c2cc(F)ccc2[nH]c1=O | . | 2
Cc1nc(C)n(-c2ccc(Nc3nccc(-c4cc(F)cc(-c5cn[nH]c5C)c4)n3)cc2)n1 | 36* | 0 | TruHits interf=>19
O=C1CCCN1CCCNc1ncnc2nc(N3CCC(N4CCOCC4)CC3)[nH]c12 | 0 | -2
c1ccc(CN2CCC(Nc3ncnc4nc(N5CCN(Cc6ccc7c(c6)OCO7)CC5)[nH]c34)CC2)cc1 | 22 | -7
CC(C)n1cnc2c(Nc3ccccc3)nc(Nc3ccccc3)nc21 | 0 | 38
COc1ccc(-c2cnc(Oc3ccc(C#N)cc3)nc2)cc1 | . | -2
CCOc1ccccc1CN1CCC(C(=O)N2CCN(CC)CC2)CC1 | . | -3
CC(=O)Oc1c(C)c(C)c2c(c1C)CCC(C)(CCCC(C)CCCC(C)CCCC(C)C)O2 (stereo not drawn) | . | 2
Cc1nc(-c2ccc3cnc(Nc4ccc(-n5cnc(N6CCOCC6)n5)cc4)nc3c2)n[nH]1 | -21 | 19
O=C(NCc1ccc(Br)cc1)N[C@@H]1CCN(C(=O)c2ccc3[nH]ncc3c2)C1 | -15 | 6
COc1nc(NCCO)nc(-c2ccc(C(=O)N3CCN(C)CC3)cc2)n1 | -4 | -9
c1cncc(CNc2ncnc3nc(Nc4ccc(N5CCOCC5)cc4)[nH]c23)c1 | -10 | 17
O=C(Nc1ccc(-c2cn[nH]c2)cc1Cl)C1COc2ccccc2O1 (stereo not drawn) | 4 | -2
O=S(c1cc(Cl)cc(Cl)c1O)c1cc(Cl)cc(Cl)c1O | . | 6
SMILES | ASK1 inh | ULK1 inh | others
O=C(NCCCN1CCCC1=O)c1csc(-c2ccccc2)n1 | -3 | -5
Nc1cccc(-c2cccc(C(=O)Nc3ccccc3)c2)c1 | -12 | -16
c1ccc(-n2cnc3c(NCc4cccnc4)nc(Nc4ccc(N5CCOCC5)cc4)nc32)cc1 | 39* | -1 | TruHits interf=i
CC(C)n1cnc2c(NC3CC3)nc(N3CCN(c4ccccn4)CC3)nc21 | 43* | 14 | TruHits interf=>22
Cn1ccc(-c2ccccc2Nc2ccnc(Nc3ccc(N4CCOCC4)cc3)c2)n1 | 19 | -4
O=C(NCc1cccnc1)c1cnc(-c2ccccc2)s1 | 6 | 3
Cc1cc(Nc2ccc3c(c2)OCO3)nc(Nc2ccc(N3CCOCC3)cc2)n1 | 73* | -18 | TruHits interf=i
COc1ccc2c(c1)CC(c1nc3cc(-c4ccnc(N)n4)c(F)cc3[nH]1)CO2 (stereo not drawn) | 13 | -1
c1nc2nc(Nc3ccc(N4CCOCC4)cc3)nc(Nc3ccc(N4CCOCC4)cc3)c2[nH]1 | 20 | 14
CC(C)N(CCNC(=O)c1csc(Nc2ccccn2)n1)C(C)C | -15 | -2
Cc1cc(NC2CC2)nc(Nc2cccc(N(C)C)c2)n1 | 19 | -6
